# A number with no mark means an inactive call. Inconclusive results are not listed. Entries that show only a call come without a potency. Activity calls are given as the source filed them. Calls follow the shape of the full dose curve.
# Biological target: Acetylcholinesterase (Homo sapiens) (UniProt P22303)
# Experiment: Acetylcholinesterase (AChE) small molecule antagonists: colormetric cell-based qHTS assay (AID 1347395); also: nearly all actives have a fitted effect of over 30% in size
# Settings: SH-SY5Y cells AChE activity, colorimetric (Ellman); series mostly up to 115 µM
# Procedure, shortened: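 Homogeneous whole-cell format. SH-SY5Y cells seeded overnight, dosed with compound (30 min, 37 C, 5% CO2), then given DTNB/acetylthiocholine cocktail for 90 min at 37 C; colorimetric signal.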
# Chain of Acetylcholinesterase (Homo sapiens) (P22303 whole entry, looked up): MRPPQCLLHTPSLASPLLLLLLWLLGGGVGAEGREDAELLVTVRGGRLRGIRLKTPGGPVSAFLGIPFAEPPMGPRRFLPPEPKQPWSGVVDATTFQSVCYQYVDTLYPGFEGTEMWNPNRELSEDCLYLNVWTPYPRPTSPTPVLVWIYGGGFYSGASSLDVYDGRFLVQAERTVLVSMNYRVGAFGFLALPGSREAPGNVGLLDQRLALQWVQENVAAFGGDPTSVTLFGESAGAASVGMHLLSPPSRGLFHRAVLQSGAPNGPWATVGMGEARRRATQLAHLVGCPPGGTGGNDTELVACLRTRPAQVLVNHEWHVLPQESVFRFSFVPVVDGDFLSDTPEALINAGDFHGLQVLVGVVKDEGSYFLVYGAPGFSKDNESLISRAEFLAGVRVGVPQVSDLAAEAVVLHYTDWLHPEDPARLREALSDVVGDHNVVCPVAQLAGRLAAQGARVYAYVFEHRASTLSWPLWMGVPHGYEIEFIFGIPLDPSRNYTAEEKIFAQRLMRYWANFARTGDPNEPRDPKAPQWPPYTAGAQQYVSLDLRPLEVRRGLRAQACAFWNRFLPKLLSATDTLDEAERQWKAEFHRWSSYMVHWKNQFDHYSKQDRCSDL
Structure (SMILES),Potency,"activity, negative = inhibition"
COCN(COC)c1nc(N(COC)COC)nc(N(COC)COC)n1,inactive,
Nc1cc([N+](=O)[O-])cc(Cl)c1O,inactive,
COc1cc(S(N)(=O)=O)cc(C(=O)O)c1OC,inactive,
CCCCN(CCCC)CCCC,inactive,
CCCOc1ccccc1-c1nc2n[nH]nc2c(=O)[nH]1,inactive,
CC(=O)OC/C=C(\C)CC/C=C(\C)CCC=C(C)C,inactive,
CC/C=C1/OC(=O)c2ccccc21,inactive,
CC1=CC(=C(c2ccc(N)cc2)c2ccc(N)cc2)C=CC1=N,,0.517% [at 10.5 µM]
O=C1CCCCCCCCCCOCCCCO1,inactive,
NCCNC(=O)c1ccc(Cl)cn1,inactive,
COc1ccc(/C=N/NC(=O)c2ccncc2)cc1OC,inactive,
Cc1ccc2c(Cl)cc(Cl)c(O)c2n1,inactive,
C[C@@H]1CC(=O)NN=C1c1ccc(NN=C(C#N)C#N)cc1,inactive,
CC(=O)OCCOCCOCCOC(C)=O,inactive,
O=C(Nc1ccc([N+](=O)[O-])cc1Cl)c1cc(Cl)ccc1O,inactive,
CC(=O)Nc1ccc(C)cc1C,inactive,
O=Cc1ccccc1S(=O)(=O)O,inactive,
CC(CN(CCN(CC(C)OCCO)CC(C)OCCO)CC(C)OCCO)OCCO (stereo not given),inactive,
COc1ccc(Cl)cc1C(=O)NCCc1ccc(S(=O)(=O)NC(=O)NC2CCCCC2)cc1,inactive,
Cc1ccc(-c2ccccc2C#N)cc1,inactive,

Structure (SMILES),Potency,"activity, negative = inhibition"
CCCCCCCC/C=C\CCCCCCCC(N)=O,inactive,
ClCCOCCOCCCl,inactive,
CC(C)[C@H](N)C(=O)OCCOCn1cnc2c(=O)[nH]c(N)nc21,inactive,
CCOC(=O)[C@H](CCc1ccccc1)N[C@@H](C)C(=O)N1C(=O)N(C)C[C@H]1C(=O)O,inactive,
CCCCCc1cccc(=O)o1,inactive,
CCn1cc(C(=O)O)c(=O)c2cc(F)c(N3CCNC(C)C3)c(F)c21 (stereo not given),inactive,
COC(=O)CCCC(=O)O,inactive,
O=C(N[C@@H](Cc1ccccc1)[C@@H](O)C(=O)N1C[C@@H](O)[C@@H](O)C1)c1cc2cc(Cl)ccc2[nH]1,inactive,
CCCCCCCCCCCC(=O)N(CC)CC,inactive,
CCCCOCCOC(=O)c1ccccc1C(=O)OCCOCCCC,inactive,
C=CC(C)(C)CC(=O)OC,inactive,
CC[Si](OC(C)=O)(OC(C)=O)OC(C)=O,inactive,
C=CC/C=C/C,inactive,
CCCC(C)C(=O)OCC (stereo not given),inactive,
CCCO[Si](OCCC)(OCCC)OCCC,inactive,
CCOC(=O)c1ccccc1C,inactive,
c1c[nH]cn1,inactive,
c1ccc2ccccc2c1,inactive,
CC(C)c1cc2c(cc1S(=O)(=O)O)[C@@]1(C)CCC[C@@](C)(C(=O)O)[C@@H]1CC2,inactive,
N[C@@H](C(=O)N[C@@H]1C(=O)N2C(C(=O)O)=C(Cl)CS[C@H]12)c1ccccc1,,-0.844% [at 10.5 µM]

# Biological target: Acetylcholinesterase (Homo sapiens) (UniProt P22303)
# Experiment: Acetylcholinesterase (AChE) small molecule antagonists: enzyme-based qHTS assay (AID 1347397); also: nearly all actives have a fitted effect of over 55% in size
# Settings: Potency: AChE enzyme activity inhibition; outcome: AChE enzyme activity inhibition; series mostly up to 115 µM
# Procedure, shortened: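 rhAChE 50 mU/mL (dispensed) + cpd or DMSO, 30 min RT; add DTNB/acetylthiocholine cocktail, 10 min RT; colorimetric thiocholine readout. qHTS, 1536-well format.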
Structure (SMILES),Potency,"activity change, negative = inhibition"
COCN(COC)c1nc(N(COC)COC)nc(N(COC)COC)n1,inactive,
Nc1cc([N+](=O)[O-])cc(Cl)c1O,inactive,
COc1cc(S(N)(=O)=O)cc(C(=O)O)c1OC,inactive,
CCCCN(CCCC)CCCC,inactive,
CCCOc1ccccc1-c1nc2n[nH]nc2c(=O)[nH]1,inactive,
CC(=O)OC/C=C(\C)CC/C=C(\C)CCC=C(C)C,inactive,
CC/C=C1/OC(=O)c2ccccc21,inactive,
CC1=CC(=C(c2ccc(N)cc2)c2ccc(N)cc2)C=CC1=N,,0.534% [at 10.5 µM]
O=C1CCCCCCCCCCOCCCCO1,inactive,
NCCNC(=O)c1ccc(Cl)cn1,inactive,
COc1ccc(/C=N/NC(=O)c2ccncc2)cc1OC,inactive,
Cc1ccc2c(Cl)cc(Cl)c(O)c2n1,inactive,
C[C@@H]1CC(=O)NN=C1c1ccc(NN=C(C#N)C#N)cc1,inactive,
CC(=O)OCCOCCOCCOC(C)=O,inactive,
O=C(Nc1ccc([N+](=O)[O-])cc1Cl)c1cc(Cl)ccc1O,inactive,
CC(=O)Nc1ccc(C)cc1C,inactive,
O=Cc1ccccc1S(=O)(=O)O,inactive,
CC(CN(CCN(CC(C)OCCO)CC(C)OCCO)CC(C)OCCO)OCCO (stereo not given),inactive,
COc1ccc(Cl)cc1C(=O)NCCc1ccc(S(=O)(=O)NC(=O)NC2CCCCC2)cc1,inactive,
Cc1ccc(-c2ccccc2C#N)cc1,inactive,

Structure (SMILES),Potency,"activity change, negative = inhibition"
CCCCCCCC/C=C\CCCCCCCC(N)=O,inactive,
ClCCOCCOCCCl,inactive,
CC(C)[C@H](N)C(=O)OCCOCn1cnc2c(=O)[nH]c(N)nc21,inactive,
CCOC(=O)[C@H](CCc1ccccc1)N[C@@H](C)C(=O)N1C(=O)N(C)C[C@H]1C(=O)O,inactive,
CCCCCc1cccc(=O)o1,inactive,
CCn1cc(C(=O)O)c(=O)c2cc(F)c(N3CCNC(C)C3)c(F)c21 (stereo not given),inactive,
COC(=O)CCCC(=O)O,inactive,
O=C(N[C@@H](Cc1ccccc1)[C@@H](O)C(=O)N1C[C@@H](O)[C@@H](O)C1)c1cc2cc(Cl)ccc2[nH]1,inactive,
CCCCCCCCCCCC(=O)N(CC)CC,inactive,
CCCCOCCOC(=O)c1ccccc1C(=O)OCCOCCCC,inactive,
C=CC(C)(C)CC(=O)OC,inactive,
CC[Si](OC(C)=O)(OC(C)=O)OC(C)=O,inactive,
C=CC/C=C/C,inactive,
CCCC(C)C(=O)OCC (stereo not given),inactive,
CCCO[Si](OCCC)(OCCC)OCCC,inactive,
CCOC(=O)c1ccccc1C,inactive,
c1c[nH]cn1,inactive,
c1ccc2ccccc2c1,inactive,
CC(C)c1cc2c(cc1S(=O)(=O)O)[C@@]1(C)CCC[C@@](C)(C(=O)O)[C@@H]1CC2,inactive,
N[C@@H](C(=O)N[C@@H]1C(=O)N2C(C(=O)O)=C(Cl)CS[C@H]12)c1ccccc1,,-0.554% [at 10.5 µM]

# From PubChem BioAssay (Tox21)
